The text below walks through data of PubChem BioAssay.

Active and inactive are the calls of the source. Unless noted, how the calls were made is not given here.

The subject of experiment [1] is Wnt5a (protein binding on small-molecule microarray). Nature of the experiment: Wnt5a binders on small-molecule microarray, primary screen, biophysical, 635/667 nm fluorescence (AID 1142).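 Further: fluorescence read at 667 nm with signal to noise per printed feature.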 The note with it: 635 nm fluorescence, higher = more signal.
A short description of experiment [2]: cell viability in Huh7 cells, primary screen, cytotoxicity control for HCV replication inhibitor project, CellTiter-Glo luminescence, basal, 48 h (AID 1143).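 Further: Huh7 hepatoma cells carrying a hepatitis C replication reporter with no stimulus; test concentration not given here.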 To be noted: Huh7 HCV replicon, higher = more signal, called active from +8 up or from −8 down.
Experiment [3] in a line: P. aeruginosa biofilm formation inhibitors, primary screen, PAO1 strain, BacTiter-Glo luminescence, LB-PBS (AID 1144). To be noted: 12 h, higher = more signal.
Experiment [4] can be described thus: CREB reporter modulators without forskolin, primary screen, cell-based, PC12, CRE-LacZ reporter, unstimulated (AID 1145). To be noted: no forskolin, luminescence, 4.5 h, higher = more signal, called active from +8 up or from −8 down.
Experiment [5] in a line: CREB reporter modulators under forskolin, primary screen, cell-based, PC12, CRE-LacZ reporter, forskolin-stimulated (AID 1146).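 Further: PC12 cells with 6xCRE LacZ reporter stimulated by forskolin 10 µM; beta-galactosidase reporter signal reflecting CREB driven transcription.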 The note with it: luminescence, 4.5 h, higher = more signal, called active from +8 up or from −8 down.
For experiment [6], the target named is Streptavidin (Streptomyces avidinii) (UniProt P22629). In words: streptavidin binders on small-molecule microarray, primary screen, artefact control for SMM compound annotation, biophysical, 635/667 nm fluorescence (AID 1147).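 Further: signal reflects streptavidin binding to arrayed compounds as a control protein.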 To be noted: streptavidin binding, higher = more signal.
Streptavidin (Streptomyces avidinii), sequence (P22629 whole entry, looked up): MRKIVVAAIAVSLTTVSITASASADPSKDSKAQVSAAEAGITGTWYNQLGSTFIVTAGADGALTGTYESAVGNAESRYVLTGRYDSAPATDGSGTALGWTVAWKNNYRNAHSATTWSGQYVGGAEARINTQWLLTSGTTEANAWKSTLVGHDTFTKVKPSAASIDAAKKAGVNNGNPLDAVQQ
Experiment [7] can be described thus: small-molecule binders of probe aInhba, primary screen, biochemical, small-molecule microarray, 635/667 nm fluorescence (AID 1148).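 Further: score merges 667nm spot fluorescence with signal-to-noise for antibody binding to printed compounds.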 The note with it: higher = more signal.
For experiment [8], the target named is Torsin-1A (Homo sapiens) (UniProt O14656). In words: torsin A binders from cell lysate, primary screen, small-molecule microarray, wild-type, 635/667 nm (AID 1149). To be noted: COS7 hTOR1A-WT lysate, 635 nm fluorescence, higher = more signal.
Torsin-1A (Homo sapiens), sequence (O14656 whole entry, looked up): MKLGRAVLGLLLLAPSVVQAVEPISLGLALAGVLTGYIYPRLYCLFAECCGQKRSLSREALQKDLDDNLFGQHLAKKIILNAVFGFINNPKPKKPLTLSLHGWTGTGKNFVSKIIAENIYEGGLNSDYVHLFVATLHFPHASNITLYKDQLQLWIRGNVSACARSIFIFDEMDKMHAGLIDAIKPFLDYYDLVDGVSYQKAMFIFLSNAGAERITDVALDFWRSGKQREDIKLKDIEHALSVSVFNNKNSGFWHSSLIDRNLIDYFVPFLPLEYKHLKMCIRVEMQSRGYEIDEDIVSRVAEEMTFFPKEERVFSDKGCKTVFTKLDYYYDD
Experiment [9] has the same target. Nature of the experiment: small-molecule binders of mutant TOR1A in lysate, primary screen, cell lysate, small-molecule microarray, COS7 lysate, 635/667 nm fluorescence (AID 1150).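 Further: score pools 667 nm emission and signal to noise measuring lysate protein binding.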 The note with it: COS7 hTOR1A mutant lysate, 635 nm fluorescence, higher = more signal.
The test system of experiment [10] is Sonic hedgehog protein (Shh). Nature of the experiment: small-molecule binders of Shh protein, primary screen, biochemical, small-molecule microarray, 635/667 nm fluorescence (AID 1151).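 Further: Shh protein binding to compounds spotted on small-molecule microarray slides; score combines spot fluorescence intensity with signal-to-noise across triplicate slides.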 The note with it: small-molecule microarray binding, 635 nm fluorescence; higher = more signal.
Experiment [11] in a line: E. coli DRC41 culture turbidity changes, primary screen, E. coli filamentation inducer project, strain DRC41, OD650, 48 h (AID 1152).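 Further: E. coli MC1000 strain DRC41 lacking acrAB efflux pump and sulA.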 The note with it: E. coli DRC41 (acrAB sulA), higher = more signal, called active from +8 up or from −8 down.
A short description of experiment [12]: small-molecule binders of probe aLefty1, primary screen, biochemical, small-molecule microarray, 635/667 nm fluorescence (AID 1153).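 Further: score merges spot fluorescence with signal-to-noise ratio from the scanned slide images.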 To be noted: higher = more signal.
Experiment [13] is described as follows: PSAC antagonists in infected red cells, primary screen, cell-based, P. falciparum Indochina, OD700, 1 h (AID 1154). To be noted: P. falciparum Indochina infected RBC osmotic lysis, higher = more signal, called active from +8 up or from −8 down.
Experiment [14] can be described thus: PSAC antagonists in infected red cells, primary screen, cell-based, P. falciparum Indochina, OD700, 2 h (AID 1155).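 Further: lysis reports solute entry through the parasite surface anion channel PSAC; channel blockers reduce lysis of infected cells.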 To be noted: P. falciparum Indochina infected erythrocytes, osmotic lysis OD700; higher = more signal, called active from +8 up or from −8 down.
Experiment [15] is described as follows: osmotic lysis modulators in infected erythrocytes, primary screen, PSAC antagonist project, cell-based, P. falciparum Indochina, OD700, 3 h (AID 1156). The note with it: higher = more signal, called active from +8 up or from −8 down.
Experiment [16] is described as follows: PSAC antagonists in infected red cells, primary screen, cell-based, P. falciparum Indochina, OD700, 18 h (AID 1157). To be noted: P. falciparum Indochina infected erythrocytes, osmotic lysis OD700, 18 h; higher = more signal, called active from +8 up or from −8 down.
The nature of experiment [17]: modulators of S6 phosphorylation in cells, primary screen, cell-based, A549, cytoblot, luminescence, serum-stimulated (AID 1158).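 Further: serum-stimulated A549 lung adenocarcinoma cells; signal is phosphorylated S6 detected by cytoblot immunostaining with HRP secondary.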 To be noted: A549 phospho-S6 cytoblot, 5 h, higher = more signal.
Experiment [18] has as its target NADPH oxidase 2 (Homo sapiens) (UniProt P04839). Nature of the experiment: NOX2-dependent H2O2 signal modulators, primary screen, NOX inhibitor project, cell-based, HEK293-NOX2, PMA-stimulated, Amplex Red fluorescence (AID 1159). Further: test concentration not given here. The note with it: 45 min, higher = more signal, called active from +8 up or from −8 down.
The target of experiment [19] is NADPH oxidase 4 (Homo sapiens) (UniProt Q9NPH5). Nature of the experiment: NOX4-dependent H2O2 signal modulators, primary screen, NOX inhibitor project, cell-based, HEK293-NOX4, tetracycline-induced, Amplex Red fluorescence (AID 1160). The note with it: 45 min, higher = more signal, called active from +8 up or from −8 down.
NADPH oxidase 4 (Homo sapiens), sequence (Q9NPH5 whole entry, looked up): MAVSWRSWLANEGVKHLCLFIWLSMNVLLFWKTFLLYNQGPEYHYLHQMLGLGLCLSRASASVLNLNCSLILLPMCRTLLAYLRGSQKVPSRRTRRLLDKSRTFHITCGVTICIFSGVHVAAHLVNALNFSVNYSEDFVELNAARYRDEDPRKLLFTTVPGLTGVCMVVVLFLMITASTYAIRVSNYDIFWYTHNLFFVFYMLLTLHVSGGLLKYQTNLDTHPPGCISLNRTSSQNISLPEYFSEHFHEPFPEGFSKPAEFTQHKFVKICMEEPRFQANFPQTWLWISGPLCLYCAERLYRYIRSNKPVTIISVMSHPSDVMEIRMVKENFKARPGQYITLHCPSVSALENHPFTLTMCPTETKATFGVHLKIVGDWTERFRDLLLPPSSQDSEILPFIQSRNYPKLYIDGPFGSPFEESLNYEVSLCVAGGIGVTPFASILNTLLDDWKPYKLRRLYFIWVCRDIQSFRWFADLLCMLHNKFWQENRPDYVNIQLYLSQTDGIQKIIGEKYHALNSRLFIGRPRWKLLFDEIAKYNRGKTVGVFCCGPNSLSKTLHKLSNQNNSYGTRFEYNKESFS
The target of experiment [20] is NADPH oxidase 5 (Homo sapiens) (UniProt Q96PH1). In words: NOX5-dependent H2O2 signal modulators, primary screen, NOX inhibitor project, cell-based, HEK293-NOX5, Amplex Red fluorescence (AID 1161). The note with it: HEK293-NOX5, ionomycin, 45 min, higher = more signal.
NADPH oxidase 5 (Homo sapiens), sequence (Q96PH1 whole entry, looked up): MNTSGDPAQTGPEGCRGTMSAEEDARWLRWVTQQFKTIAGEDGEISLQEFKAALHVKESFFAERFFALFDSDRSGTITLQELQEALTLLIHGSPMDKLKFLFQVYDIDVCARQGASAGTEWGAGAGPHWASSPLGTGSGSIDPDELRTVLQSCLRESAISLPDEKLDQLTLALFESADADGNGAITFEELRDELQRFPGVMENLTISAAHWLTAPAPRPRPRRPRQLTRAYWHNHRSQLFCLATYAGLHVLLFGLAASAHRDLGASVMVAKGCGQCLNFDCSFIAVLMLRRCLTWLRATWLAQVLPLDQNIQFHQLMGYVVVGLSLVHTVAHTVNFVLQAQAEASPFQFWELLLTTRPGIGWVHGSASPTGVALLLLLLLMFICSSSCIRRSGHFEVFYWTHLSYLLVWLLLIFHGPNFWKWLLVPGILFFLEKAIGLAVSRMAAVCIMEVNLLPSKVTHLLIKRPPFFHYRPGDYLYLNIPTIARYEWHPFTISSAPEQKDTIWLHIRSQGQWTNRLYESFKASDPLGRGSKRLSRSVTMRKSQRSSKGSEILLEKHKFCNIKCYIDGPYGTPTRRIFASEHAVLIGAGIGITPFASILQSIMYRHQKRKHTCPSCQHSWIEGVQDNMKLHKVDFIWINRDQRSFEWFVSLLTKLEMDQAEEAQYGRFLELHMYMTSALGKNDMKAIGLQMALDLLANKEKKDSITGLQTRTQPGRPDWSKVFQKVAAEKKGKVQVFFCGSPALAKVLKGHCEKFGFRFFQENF

NADPH oxidase 2 (Homo sapiens), sequence (P04839 whole entry, looked up): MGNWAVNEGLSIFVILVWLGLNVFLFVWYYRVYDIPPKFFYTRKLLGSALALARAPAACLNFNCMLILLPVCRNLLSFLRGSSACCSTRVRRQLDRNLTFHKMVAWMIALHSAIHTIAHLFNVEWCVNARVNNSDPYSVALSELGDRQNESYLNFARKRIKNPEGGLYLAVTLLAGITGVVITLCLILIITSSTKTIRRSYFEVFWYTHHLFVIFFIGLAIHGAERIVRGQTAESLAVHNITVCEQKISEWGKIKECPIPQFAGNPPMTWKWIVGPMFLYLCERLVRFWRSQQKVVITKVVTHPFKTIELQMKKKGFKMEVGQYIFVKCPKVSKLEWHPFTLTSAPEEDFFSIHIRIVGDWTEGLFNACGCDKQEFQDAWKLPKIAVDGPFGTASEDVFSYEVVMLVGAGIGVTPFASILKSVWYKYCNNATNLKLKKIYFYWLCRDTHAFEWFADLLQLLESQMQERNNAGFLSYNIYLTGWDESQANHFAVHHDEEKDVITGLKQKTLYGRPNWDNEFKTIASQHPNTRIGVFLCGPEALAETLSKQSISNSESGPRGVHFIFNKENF

For the compound `C=C(CC1([C@@H](NP(=O)(c2ccccc2)c2ccccc2)[C@H]2C[C@@H]2CCCC)CC1)c1cccc(OC)c1`, the composite z-score in experiment [1] was 0.0445; in [6], 0.566; in experiment [7] it was 0.0227; with Torsin-1A (Homo sapiens) [8], -0.547; with Torsin-1A (Homo sapiens) [9] it was -0.302; in [10] it was -0.836. In addition, the composite z-score in [12] stood at 0.494. The z-score was -1.65 (inactive) in experiment [2]; 0.496 (inactive) in [3]; 0.0109 (inactive) in experiment [4]; 0.276 (inactive) in experiment [5]; -1.57 (inactive) in [11]; 2.33 (inactive) in experiment [13]. Besides, the z-score in experiment [14] is 0.451 (inactive); in experiment [15] it was 1.36 (inactive); in [16], 0.935 (inactive); in experiment [17], -0.254; in [18], -0.914 (inactive); in experiment [19], -1.36 (inactive). Further, the z-score in experiment [20] was -2.78.
In the case of `COc1ccc([Si](C)(C)[C@H]2[C@H](CC(=O)N3CCC[C@H]3CO)O[C@@]3(C(=O)N(C)c4ccccc43)[C@@H]2C)cc1`, the composite z-score was -0.0653 in experiment [1]; -0.28 in experiment [6]; 0.152 in experiment [7]; 1.52 in the experiment with Torsin-1A (Homo sapiens) [8]; 0.732 in the experiment with Torsin-1A (Homo sapiens) [9]; 1.54 in [10]. For the same compound, in experiment [12], the composite z-score was -0.0143. For the same compound, the z-score was 0.191 (inactive) in experiment [2]; -0.0357 (inactive) in experiment [3]; 1.2 (inactive) in experiment [4]; 1.33 (inactive) in experiment [5]; -0.716 (inactive) in [11]; 0.577 (inactive) in experiment [13]. Moreover, the z-score in experiment [14] was 0.225 (inactive); in [15] it was -0.0347 (inactive); in experiment [16], 0.423 (inactive); in [17], -0.0454; in [18] it was 1.4 (inactive); in experiment [19], 1.46 (inactive). This compound also yielded a z-score in [20] of 1.86.
Consider `COCCCNC(=O)[C@@]1(c2ccc([N+](=O)[O-])cc2)CC(=O)N(C2CCCCC2)[C@@H]1c1ccc(CO)cc1I`, for which the composite z-score in experiment [1] was 0.0398; in [6], -0.16; in [7] it was 0.0575; with Torsin-1A (Homo sapiens) [8] it was 0.95; with Torsin-1A (Homo sapiens) [9], 1.39; in experiment [10] it was 1.81. In [12], this compound came in with a composite z-score of -0.208. Besides, the z-score in [2] is -3.87 (inactive); in [3], 0.239 (inactive); in [4], 0.414 (inactive); in experiment [5], -0.543 (inactive); in experiment [11], 0.725 (inactive); in [13] it was 12.6 (active). Besides, the z-score in [14] was 1.35 (inactive); in experiment [15] it was 3.44 (inactive); in experiment [16] it was 1.11 (inactive); in experiment [17] it was 0.107; in experiment [18] it was 1.78 (inactive); in experiment [19], 0.381 (inactive). The z-score in experiment [20] was 2.07.
Regarding `C=CC[C@]12N=C(c3ccc(OCCCO)cc3)O[C@H]1c1ccccc1N(CCC)C2=O`, the composite z-score in experiment [1] was 0.587; in experiment [6], -0.256; in [7], 0.562; with Torsin-1A (Homo sapiens) [8], 0.234; with Torsin-1A (Homo sapiens) [9], 0.397; in experiment [10], 1.61. Moreover, the composite z-score in [12] was 1.26. Also, the z-score in [2] was -3.39 (inactive); in experiment [3] it was 0.552 (inactive); in [4] it was 0.866 (inactive); in experiment [5], -0.743 (inactive); in [11] it was -0.0423 (inactive); in experiment [13] it was 32.8 (active). For the same compound, the z-score in experiment [14] was 33.1 (active); in [15], 2.98 (inactive); in [16], 4.84 (inactive); in experiment [17], 0.204; in experiment [18] it was -2.03 (inactive); in experiment [19] it was 0.00147 (inactive). The compound also returned a z-score in experiment [20] of -1.71.
`O=C1O[C@H](c2ccccc2)[C@H](c2ccccc2)N2[C@H]1[C@@H](C(=O)O)[C@]1(C(=O)Nc3ccc(C#CC4(O)CCCCCC4)cc31)[C@H]2c1ccccc1OCCO`: the composite z-score was 0.455 in [1]; 1.41 in experiment [6]; 0.397 in [7]; 0.541 in the experiment with Torsin-1A (Homo sapiens) [8]; -0.462 in the experiment with Torsin-1A (Homo sapiens) [9]; 0.721 in experiment [10]. Further, in experiment [12], the composite z-score is 0.708. In addition, the z-score is -2.05 (inactive) in experiment [2]; 1.27 (inactive) in experiment [3]; 17.9 (active) in experiment [4]; 21.5 (active) in experiment [5]; 0.782 (inactive) in experiment [11]; -2.1 (inactive) in experiment [13]. In addition, the z-score is -0.922 (inactive) in experiment [14]; -14.7 (active) in [15]; -0.743 (inactive) in [16]; 0.364 in [17]; 2.49 (inactive) in experiment [18]; -1.56 (inactive) in experiment [19]. Moreover, the z-score in [20] is -1.32.
